Results filed as inconclusive are left out. Calls of active or inactive are those of the source. Calls follow the shape of the dose curve; as a rule, active = well fitted cell-killing curve with a large enough effect in the repeat runs; inconclusive = weak or mixed curves; inactive = flat fitted curve, though single readings scatter.
Assay: qHTS assay to identify small molecule antagonists of the TGF-beta/Smad signaling pathway - cell viability counter screen (AID 1346824); also: nearly all actives have a fitted effect of over 50% in size
Conditions: SBE-bla HEK293T viability, CellTiter-Glo luminescence; series mostly up to 76.8 µM; viability change, negative = cytotoxic: at the top concentration
Text: U.S. Tox21 Program National Center for Advancing Translational Sciences [NCATS] NIH Chemical Genomics Center [NCGC] U.S. Environmental Protection Agency [EPA] National Institutes of Environmental Health Sciences [NIEHS] National Toxicology Program [NTP] U.S. Food and Drug Administration [FDA] Tox21 Assay Overview: Transforming growth factor beta (TGF-beta) superfamily consists of a large number of structurally related dimeric proteins that act as hormones or local mediators in regulating a wide range of biological functions. This superfamily includes TGF-betas themselves, the bone morphogenetic proteins (BMPs) and the activins. These ligands induce oligomerization of serine/threonine receptor kinases and phosphorylate the cytoplasmic signaling molecules of Smad protein family. CellSensor SBE-bla HEK 293T cell line (Life Technologies, Carlsbad, CA), responsive to TGF-beta was used to screen Tox21 10K compound library for identification of agonists/antagonists of the Smad signaling pathway. This cell line contains a beta-lactamase reporter gene under control of the Smad binding element (SBE) stably integrated into HEK 293T cells. Also cytotoxicity of the compounds was tested in parallel by measuring the cell viability using CellTiter-Glo assay system in the same wells.
Tox21 Assay Protocol Summary: SBE-bla HEK 293T cells were dispensed at 4,000/well in 5 uL of assay medium into black wall/clear-bottom 1536-well plates using a Multidrop Combi (ThermoFisher Scientific, Waltham, MA) dispenser. After the assay plates were incubated at 37 C and 5% CO2 for an overnight, 23 nL of compounds dissolved in DMSO, positive controls or DMSO only was transferred to the assay plate by a Pintool station (Kalypsys, San Diego, CA). Compound transfer was followed by the addition of 1 uL of 0.25 ng/mL TGF-beta1 or assay buffer using two separate tips of Flying Reagent Dispenser (FRD, Aurora Discovery, San Diego, CA). The assay plates were incubated at 37 C and 5% CO2 for 5 hr. One uL of LiveBLAzer B/G FRET substrate (Life Technologies) was added using a Flying Reagent Dispenser (FRD, Aurora Discovery, San Diego, CA) and the plates were incubated at room temperature for 2 hr. Fluorescence intensity (405 nm excitation, 460 nm and 530 nm emissions) was measured using an Envision plate reader (PerkinElmer, Shelton, CT). For cytotoxicity read, 4 uL of CellTiter-Glo reagent (Promega Corporation, Madison, WI) was added to each well of the assay plates using FRD. After 30 min incubation at room temperature, the luminescence intensity was measured using ViewLux plate reader (PerkinElmer).
% is scaled to controls: 0 for no effect and ±100 for the full control effect.

Structure (SMILES)	viability change, negative = cytotoxic
Cc1ccccc1C(=O)Nc1ccc(C(=O)N2CCCC(N(C)C)c3ccccc32)cc1 (stereo not given)	11.4% [at 35.3 µM] (inactive)
CN1C(C)(C)CCCC1(C)C	-4.45% [at 35.3 µM] (inactive)
Cc1ccc2c(c1)OCC(=O)CO2	-0.219% (inactive)
CC(=O)NCCCCCC(=O)O	7.76% [at 35.3 µM] (inactive)
COCCOCCOCCOCCO	-6.64% (inactive)
FC(F)(F)c1ccccc1-n1ccnc1	2.14% [at 35.3 µM] (inactive)
O=C(O)Cc1cn(-c2ccccc2)nc1-c1ccc(Cl)cc1	2.25% [at 35.3 µM] (inactive)
ClCCCl	6.99% (inactive)
CC(C)(C)c1nnc(NS(=O)(=O)c2ccc(N)cc2)s1	-1.71% [at 35.3 µM] (inactive)
On1nnc2ccccc21	2.98% (inactive)
CCOC(=O)/C=C/c1ccccc1	13% (inactive)
COc1cc(N)ccc1C	-4.52% (inactive)
C=C(C)C(=O)OCCOP(=O)(O)OCCOC(=O)C(=C)C	-8.85% (inactive)
COCCOC(=O)C1=C(C)NC(C)=C(C(=O)OC(C)C)C1c1cccc([N+](=O)[O-])c1 (stereo not given)	0.995% [at 35.3 µM] (inactive)
CCCOC(OCCC)OCCC	-3.11% (inactive)
CN1CCN(CC(=O)N2c3ccccc3C(=O)Nc3cccnc32)CC1	-11.9% [at 6.97 µM] (inactive)
C=Cc1ccccn1	-1.27% (inactive)
O=C(O)C(=O)Cc1ccccc1	5.31% (inactive)
CC1=CCC(C(C)C)=CC1	-8.09% (inactive)
CNC(=O)[C@H]1O[C@@H](n2cnc3c(NCc4cc(Cl)ccc4OCc4cc(C)no4)ncnc32)[C@H](O)[C@@H]1N	7.18% (inactive)

Structure (SMILES)	viability change, negative = cytotoxic
CC(C)=O	5.34% (inactive)
O=C(c1ccc(O)cc1)c1ccc(O)c(O)c1O	-5.88% (inactive)
NNc1nnc(NN)c2ccccc12	-0.112% [at 35.3 µM] (inactive)
CCO[Si](CCCS)(OCC)OCC	-4.28% (inactive)
O=C(O)Cc1ccc(Cl)cc1Cl	12.3% (inactive)
CCCCNC1CC(C)(C)NC(C)(C)C1	-0.975% (inactive)
CC(C)C(=O)OCCc1ccccc1	11.8% (inactive)
CCCCC(CC)COCCO (stereo not given)	-6.43% (inactive)
Nc1ccc(S(=O)(=O)Nc2ccc(Cl)nn2)cc1	-0.494% [at 35.3 µM] (inactive)
CCOCCOC(=O)/C=C/c1ccc(OC)cc1	-5.68% [at 35.3 µM] (inactive)
CCCCCCCC/C=C\CCCCCCCC(=O)OCCCC	2.1% [at 15.8 µM] (inactive)
CC(C)N(c1ccccc1)C(C)C	0.947% (inactive)
CCOCCOCCOCC	3.9% (inactive)
CCCOC(=O)C(C)O (stereo not given)	8.55% (inactive)
OC[C@H](Cc1cccc(O)c1)[C@H](CO)Cc1cccc(O)c1	2.31% (inactive)
CCCCCCCCSCC	3.01% (inactive)
COC(=O)[C@@H]1[C@H]2C[C@H]3c4[nH]c5ccccc5c4CCN3C[C@@H]2CC[C@@H]1O	0.438% [at 35.3 µM] (inactive)
CCc1ccc(C=O)cc1	0.587% (inactive)
COc1ccc(-c2cc(=O)c3c(O)cc(O[C@@H]4O[C@H](CO[C@@H]5O[C@@H](C)[C@H](O)[C@@H](O)[C@H]5O)[C@@H](O)[C@H](O)[C@H]4O)cc3o2)cc1O	0.838% [at 35.3 µM] (inactive)
CC1(C)S[C@@H]2[C@H](N=CN3CCCCCC3)C(=O)N2[C@H]1C(=O)O	-2.3% [at 35.3 µM] (inactive)

Source: PubChem BioAssay (Tox21)
